# FMDV antiviral – foot and mouth disease virus antiviral activity | FMDV antiviral cell-based qHTS | Potency, µM (top dose mostly 57.9 µM), inactives show at the highest dose activity change, negative = inhibition, hits mostly inhibitors | 1.2% of 410,000 active; calls by dose curve; tested in HEK293T cells; also: read-out not given here; potency is read from the fitted curve at half-maximal effect; nearly all actives have a fitted effect of over 45% in size
# Lassa entry inh – Lassa virus entry inhibition | Lassa virus pseudotype entry inhibition, cell reporter | 1.2% of 300,000 active | Potency, µM (top dose mostly 37.9 µM), inactives show at the highest dose activity change, negative = inhibition, most hits filed as inhibitors; calls by dose curve; tested in HEK293 cells; also: potency is read from the fitted curve at half-maximal effect; nearly all actives have a fitted effect of over 50% in size
# HCMV antiviral – inhibitors of human cytomegalovirus | HFF cells, HCMV-luciferase reporter, 72 h; stronger effect = lower value | activity change, negative = inhibition, % at 57.5 µM | 4.5% of 410,000 active | AID 1259415; in the data active = activity change below about -60%; inconclusive = no clear call, values can overlap the other calls; inactive = above about -39%
#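 Luciferase read-out from HCMV-luciferase-infected HFFs (MOI 1 PFU/cell) 72 h post infection at 37C; compounds added after 16 h cell attachment; activity normalized between buffer-only basal and Salinomycin (10uM) inhibitor controls.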
# HCV inh – HCV inhibition; Potency, µM (series often up to 41.8 µM), without a hit: at the top dose activity change, negative = inhibition, hits mostly inhibitors; Huh7.5.1 HCVcc-Cre infection, luciferase reporter, 44 h; AID 651820; 3.4% of 340,000 active; active = well fitted inhibition curve with a large enough effect; inconclusive = small, poorly fitted or top-dose-only effect, or another doubt; inactive = no such curve, though single readings can be large or run the other way; also: potency is read from the fitted curve at half-maximal effect
#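 Antiviral activity was scored by luciferase reporter output from cells infected with HCVcc-Cre (~0.5 moi) in presence of compound, 44 h infection period, cells seeded 1,000/well 4 h prior.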
# MARV entry inh – Marburg virus entry inhibition. Marburg virus pseudotyped entry inhibition, cell reporter. Potency, µM (doses to about 37.8 µM), inactives show at the highest dose activity change, negative = inhibition, most hits filed as inhibitors. 1.8% of 300,000 active; calls by dose curve; tested in HEK293 cells; also: potency is read from the fitted curve at half-maximal effect
# The depositor's hits bear a star; ? = inconclusive; . = no result given; [ ] = another dose, or the depositor's remark. An excerpt weighted towards active compounds, which were near 7.9% of everything screened. % is scaled to controls: 0 for no effect and ±100 for the full control effect.
SMILES,FMDV antiviral,Lassa entry inh,HCMV antiviral,HCV inh,MARV entry inh
O=C(OCc1cn([C@H]2CN(C(=O)c3cccs3)[C@@H](c3ccc(Cl)cc3)C[C@H]2O)nn1)c1ccccc1,.,7%[46.1 µM],.,.,.
Cc1ccc(Nc2cc(C)nc3c(C)cccc23)cc1,-13%,3%[46.1 µM],-34,?,10µM*
O=C1CCN(Cc2cccc(C(F)(F)F)c2)CCN1Cc1ccccn1,-11%,.,.,.,.
C[C@H]1C[C@@H](C)O[C@@]2(C1)C(=O)N(CC1CC1)c1ccccc12,.,.,.,.,-21%[14.2 µM]
Nc1cc(Cl)cc2c1-c1ccc(Cl)cc1C2O (configuration not stated),47%,-12%[46.1 µM],?,?,10%[46.1 µM]
c1ccc(-c2cnc(CSc3ncnc4sccc34)o2)cc1,-6%,4%,3,11µM*,-11%
CC(C)(Cc1c[nH]c2ccccc12)NCC(O)COc1ccccc1C#N (configuration not stated),-20%,.,.,.,.
CC1CN(C(=O)Nc2ccccc2)c2ccccc2-[n+]2ccsc21 (configuration not stated),-4%,-15%,-39,?,0%
CCC(C(=O)Oc1c(C(C)C)cccc1C(C)C)c1ccccc1 (configuration not stated),-16%,.,-19,21%,.
Cc1nc(C(=O)N(Cc2cc3ccc(F)cc3nc2N2CCC(O)CC2)CC2CCCO2)cs1 (configuration not stated),7%,.,.,.,.
Cc1ccc(Cn2ncc3c(N4CCN(CC#N)CC4)ncnc32)cc1,32µM*,-24%,-11,?,?
O=C(Cc1ccccc1F)Nc1nc(-c2ccc(F)cc2)cs1,33%,4.5µM*,-14,-11%,?
Cc1cc(C)c(NS(=O)(=O)c2cc(-c3onc(C)c3C)ccc2C)c(C)c1,4%,-11%[46.1 µM],-62*,.,.
O=C(CSc1nnc(-c2cccnc2)o1)Nc1ccc(F)cc1,59%,.,-76*,.,.
C[C@H]1CC[C@H]2C(=O)N(Cc3cccc([N+](=O)[O-])c3)C[C@H](O)CN2[C@H]1c1cccc(Br)c1,.,?,.,.,-16%[14.2 µM]
CN1c2ccc(Cl)cc2-c2nc(SCC(=O)NCc3ccc(F)cc3)ncc2S1(=O)=O,-20%,?,18,.,.
O=C(Nc1nc(-c2ccccc2)cs1)Nc1ccc(F)cc1F,-8%,?,-75*,?,-27%
COc1ccc2[nH]cc(CCN=C(NC(=O)c3ccccc3OC)Nc3nc(C)cc(C)n3)c2c1,?,?,-96*,.,?
O=C1NC(=Nc2ccc(Cl)cc2)/C(=C/c2ccco2)S1,48%,0%,-80*,?,?
Cc1onc(-c2ccccc2)c1C(=O)N1CCC(C)(C(=O)NS(=O)(=O)C2CC2)C1 (configuration not stated),-19%,.,-4,.,.
CCc1cc(=O)oc2cc(C)c3c(C)coc3c12,3%,14%,20,11µM*,?
OC1C=C2CCN3Cc4cc5c(cc4C(C1O)C23)OCO5 (configuration not stated),-11%,.,.,.,.
COC(=O)c1cn(C(=O)c2ccccc2Cl)c2ccccc12,-23%,?,-64*,?,?
CCc1nccn1CCC(=O)N1CCCC(N2CCN(c3ccccc3C)CC2)C1 (configuration not stated),-10%,1%,-87*,?,-24%
Cc1cccc(S(=O)(=O)c2cn(Cc3ccccc3)c3cc(N4CCC(C)CC4)c(F)cc3c2=O)c1,-8%,-1%[46.1 µM],13,.,.
SMILES,FMDV antiviral,Lassa entry inh,HCMV antiviral,HCV inh,MARV entry inh
COc1ccc(CCNC(=O)C(NS(=O)(=O)c2cccc3nsnc23)C(C)C)cc1OC (configuration not stated),10µM*,.,-8,-2%,.
COc1cc2c(c(OC)c1OC)-c1ccc(N(C)CC(OC)OC)c(=O)cc1[C@@H](NC(C)=O)CC2,-1%,?,-87*,22%,1µM*
Cc1ccc(C(=O)Nc2nc(-c3ccccn3)cs2)o1,28%,.,35,?,.
CN(C)c1ccc(CC(=O)N2CCCC(c3cc(C(=O)Nc4ccc(C(C)(C)C)cc4)no3)C2)cc1 (configuration not stated),18µM*,.,-75*,.,.
Cc1ccccc1C(=O)Nc1nc2c(s1)CC(C(C)(C)C)CC2 (configuration not stated),-11%,?,-66*,.,7%[46.1 µM]
Cc1ccccc1OCC(=O)Nc1ccccc1C(=O)OCc1cc(=O)n2c(C)csc2n1,?,10%[46.1 µM],-75*,.,.
COc1cc(/C=C2/CCc3ccccc3C2=O)cc(OC)c1OC,?,?,?,?,11µM*
O=C(O)CCCn1cc(NC(=O)COc2ccc(F)cc2F)cn1,4%,1%,4,.,14%
COC(=O)CN1C(=O)S/C(=C/c2ccc(N3CCCCC3)o2)C1=O,21%,?,-104*,?,12%
CC(=O)OC1CC2C(C)(C)C(O)CCC2(C)C2CC[C@]3(C)C(=CC(=O)OC3c3ccoc3)C12C (some centres not stated),-20%,.,.,.,.
Cc1cc(C)c(C)c(C(=O)COC(=O)CNC(=O)CNC(=O)c2ccco2)c1C,4%,15%,3,5%,10%[46.1 µM]
O=C(CN1C(=O)NC2(CCCC2)C1=O)N1CCN(Cc2ccccc2)CC1,-22%,2%,?,?,-1%[46.1 µM]

# Compound activity deposited in PubChem BioAssay by National Center for Advancing Translational Sciences (NCATS).
